Data: PubChem BioAssay AID2174 (The Scripps Research Institute Molecular Screening Center, 2009)
Out of some 320,000 compounds screened, about 500 (0.16%) were called active. The sample holds actives, similar compounds and a random draw of the others, so the mix is not that of the screen. Values without a mark were called inactive.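 Rule for the calls: active = inhibition above the mean of all tested compounds plus 3 SD, set per campaign (cut at about 14% in these data); inactive = the rest.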

target: Acyl-protein thioesterase 1 (Homo sapiens) (UniProt O75608); experiment: LYPLA1 inhibitors, primary screen, counter-screen for PME1 inhibitor project, biochemical, fluorescence polarization, FP-Rh probe ABPP (AID 2174); conditions: recombinant LYPLA1, FP-Rh probe fluorescence polarization; at 5.9 µM; stronger effect = higher value;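 note: inhibitors block serine hydrolase probe labeling of LYPLA1 so polarization falls; 0% = enzyme with DMSO and 100% = wells lacking LYPLA1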
Sequence (O75608 whole entry, looked up): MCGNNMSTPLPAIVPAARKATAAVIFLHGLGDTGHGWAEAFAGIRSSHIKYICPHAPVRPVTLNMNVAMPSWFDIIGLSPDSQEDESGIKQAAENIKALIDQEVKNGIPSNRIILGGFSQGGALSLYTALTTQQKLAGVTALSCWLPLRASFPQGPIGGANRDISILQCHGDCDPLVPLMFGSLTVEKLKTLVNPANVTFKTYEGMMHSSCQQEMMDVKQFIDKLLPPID

First: COc1cccc(CNS(=O)(=O)c2csc(C(N)=O)c2)c1
Second: O=C(CCNS(=O)(=O)c1ccccc1C(F)(F)F)Nc1ccncc1
The inhibition of the first is higher: -2.15% for the first, -2.82% for the second.

Going from `CCCCn1c(N)c(N(CC(C)C)C(=O)CN(C)S(=O)(=O)c2ccc(F)cc2)c(=O)[nH]c1=O` to `CCOC(=O)Cc1csc(NC(=O)CN(C)S(=O)(=O)c2ccc3c(c2)CCC(=O)N3)n1`, the inhibition rises from -3.12% to -0.84%.

Compared with `CC(=O)N1C(C)c2ccccc2C(C)(C)CC12CCCCC2` (stereo not drawn), `CN1CCN(C(=O)N2c3ccccc3CCc3ccccc32)CC1` is higher in inhibition: 0.06% for the first, 3.26% for the second.

Going from `COC(=O)c1ccc2ccccc2c1OC1OC(CO)C(O)C(O)C1NC(C)=O` (stereo not drawn) to `CCOC(=O)c1cc2cc(-c3c(C(=O)OCC)oc4cc(O)cc(O)c4c3=O)ccc2o1`, the inhibition rises from -2.18% to 9.58%.

First: Cc1ccc2c(c1)N(S(=O)(=O)c1cc(-c3cc(C)no3)ccc1C)CCO2
Second: Cc1cccc(N2CCN(C(=O)CCS(=O)(=O)c3ccc4c(c3)NC(=O)C(C)S4)CC2)c1C (stereo not drawn)
The inhibition of the first is lower: -4.6% for the first, 2.02% for the second.

Compared with `O=C(O)CSc1nccn1-c1cccc(Cl)c1`, `O=c1c(-c2cccc(Cl)c2)c[nH]n1-c1ccccc1` is lower in inhibition: -1.21% for the first, -3.25% for the second.

First: Cc1ccc(C2=NN(C)c3nc4ccccc4n3C2)cc1
Second: CCOC(=O)c1nnn2c1nc(N1CCN(c3ccccc3)CC1)c1ccccc12
The inhibition of the first is lower: -2.83% for the first, -0.46% for the second.

First: O=C(CSc1ncnc2c1nnn2Cc1ccc(F)cc1)NC1CCCC1
Second: C/C(Cn1nnc2ccccc21)=N\OC(=O)c1cc(F)c(F)cc1Cl
The inhibition of the first is higher: 1.1% for the first, -3.21% for the second.

Going from `Cn1c(=O)c2c(nc(N/N=C/c3cccs3)n2Cc2ccc(Br)cc2)n(C)c1=O` to `Cc1nc(C(=O)N2CCCC(C(=O)c3ccc(Cl)cc3)C2)cs1` (stereo not drawn), the inhibition falls from 4.08% to -0.29%.

Compared with `Cn1nccc1C(=O)N1CCCC(C(=O)c2ccc(Oc3ccccc3)cc2)C1` (stereo not drawn), `COC(=O)c1cc2c(ccn2C)n1C` is lower in inhibition: 6.29% for the first, -0.69% for the second.

`Cc1cccc(N2CCN(C(=O)CN(C)S(=O)(=O)c3ccc4c(c3)CCC(=O)N4)CC2)c1C` was tested, and the inhibition was 16.5% (active).
With `O=c1[nH]n(-c2cccc(Cl)c2)c2ncccc12` the inhibition was 29.8% (active).
`O=C(c1ccc(-c2ccccc2)cc1)C1CCCN(C(=O)c2cncs2)C1` (stereo not drawn) was tested, and the inhibition was 24% (active).
